Screens as filed in PubChem BioAssay.
Most compounds without a hit are left out; they make up all but 11% or so of the library.
USP17 block: human USP17-like deubiquitinase inhibition; A8MUK1; purified USP17, Ub-rhodamine cleavage fluorescence, 3 h; inhibition, % at 50 µM; 47,000 compounds, 6.5% hits; AID 1645855
OTUD3 block: inhibitors of human OTUD3 deubiquitinase. Q5T2D3. purified OTUD3, Ub-rhodamine fluorescence, 2 h. inhibition, % at 25 µM. 47,000 compounds, 0.7% hits
USP30 inh: inhibitors of human USP30 deubiquitinase | purified USP30, Ub-rhodamine cleavage fluorescence | inhibition, % at 25 µM | 47,000 compounds, 5.3% hits | AID 1645860
USP28 block: blocks human USP28 ubiquitin-rhodamine cleavage | purified USP28, Ub-rhodamine cleavage fluorescence, 30 min | 47,000 compounds, 3% hits | Q96RU2 | inhibition, % at 25 µM
Target sequence (Q96RU2 whole entry, looked up): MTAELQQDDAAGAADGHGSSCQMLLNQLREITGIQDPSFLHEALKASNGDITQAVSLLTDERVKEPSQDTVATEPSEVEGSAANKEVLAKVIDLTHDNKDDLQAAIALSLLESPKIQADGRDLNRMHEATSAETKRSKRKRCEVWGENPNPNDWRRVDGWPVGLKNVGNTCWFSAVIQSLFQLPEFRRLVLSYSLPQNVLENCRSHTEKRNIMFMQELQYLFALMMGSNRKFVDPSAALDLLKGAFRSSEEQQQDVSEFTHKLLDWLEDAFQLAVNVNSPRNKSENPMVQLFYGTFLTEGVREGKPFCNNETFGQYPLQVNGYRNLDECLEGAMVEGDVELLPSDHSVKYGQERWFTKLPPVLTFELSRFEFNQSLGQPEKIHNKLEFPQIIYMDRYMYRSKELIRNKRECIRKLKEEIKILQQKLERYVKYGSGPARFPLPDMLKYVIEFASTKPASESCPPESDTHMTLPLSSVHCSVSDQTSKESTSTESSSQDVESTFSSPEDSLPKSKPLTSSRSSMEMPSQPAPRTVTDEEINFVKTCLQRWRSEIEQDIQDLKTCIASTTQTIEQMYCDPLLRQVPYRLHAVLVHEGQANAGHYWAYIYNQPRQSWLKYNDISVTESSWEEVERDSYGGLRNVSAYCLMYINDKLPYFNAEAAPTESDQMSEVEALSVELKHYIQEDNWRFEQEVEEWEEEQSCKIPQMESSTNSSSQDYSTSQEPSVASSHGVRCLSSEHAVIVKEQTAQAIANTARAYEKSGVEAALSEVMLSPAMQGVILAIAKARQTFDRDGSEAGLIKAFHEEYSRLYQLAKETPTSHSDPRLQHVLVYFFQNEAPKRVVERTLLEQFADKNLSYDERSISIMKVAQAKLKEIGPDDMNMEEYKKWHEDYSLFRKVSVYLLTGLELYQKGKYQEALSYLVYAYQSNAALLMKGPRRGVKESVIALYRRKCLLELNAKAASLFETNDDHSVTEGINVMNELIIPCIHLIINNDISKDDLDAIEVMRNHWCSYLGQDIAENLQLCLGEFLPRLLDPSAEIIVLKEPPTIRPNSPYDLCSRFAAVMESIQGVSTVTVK
* = called active by the depositor; i = inactive; · = no result given. Cut-off read from the data, not from the text of the source: active = inhibition above about 30%; inactive = the rest.

SMILES | USP17 block | OTUD3 block | USP30 inh | USP28 block
Cc1ccc(CS(=O)(=O)c2cn(CC(=O)NCc3ccco3)c3ccccc23)cc1 | 37* | 15 | 12 | 24
N#CNC1=NCc2ccccc2N1 | 15 | 9 | 16 | 11
NC(=O)c1nc(-c2cccnc2)nc2c1[nH]c(=O)n2-c1ccc2c(c1)OCO2 | 46* | 48* | 16 | 53*
O=C(NCc1cccc(F)c1)C1CCCN(c2cnc3nccnc3c2)C1 (configuration not stated) | -165 | -189 | i | -222
Cc1nc2cc(-c3noc(-c4ccncc4)n3)ccc2n(C2CCCC2)c1=O | -4 | -5 | -8 | -5
Cc1nc(S(=O)(=O)NC[C@@]23CCC[C@H]2N(C)C(=O)CC3)cn1C | -2 | -9 | -31 | -6
O=C(c1cc(-c2ccncc2)n(-c2ccccc2)n1)N1CCc2ccccc21 | 7 | -1 | 22 | 20
CCc1oc2cc(O)ccc2c(=O)c1-c1ccc2c(c1)OCCO2 | -12 | 2 | 5 | 36*
O=C(NCc1ccccc1)N1CCc2nc(C(=O)N3CCOCC3)sc2CC1 | 2 | 6 | 5 | 2
COc1ccc2nc(NC(=O)C(CC(C)C)NS(=O)(=O)c3ccc4c(c3)CCN4C(C)=O)sc2c1 (configuration not stated) | 74* | 2 | 5 | 10
COc1ccc(Cl)cc1N(C)C(=O)c1noc2c1CCc1sccc1-2 | 21 | 18 | 34* | 23
Oc1cc(O)cc(/C=C/c2ccc(O)c(O)c2)c1 | 40* | 47* | 31* | 49*
CCOC(=O)C1CCN(Cc2cc(=O)oc3cc(O)c(O)cc23)CC1 | 85* | 85* | 52* | 85*
Cc1cnc(C(=O)N2CCC(c3nc(C)c4c(n3)N(CC3CCCCC3)C(=O)CC4)C2)cn1 (configuration not stated) | -21 | -9 | -10 | -8
O=C(NC(Cc1ccccc1)c1nc2ccccc2[nH]1)c1ccc2ccccc2n1 (configuration not stated) | · | 6 | -8 | 14
Cc1noc(-c2cccc(=O)n2CC(=O)Nc2ccc(C)c(F)c2)n1 | 9 | 15 | 31* | 9
O=C1Nc2ccccc2S/C1=C/c1ccccc1 | -15 | -30 | -29 | -43
Cc1ccc(/C=C/C(=O)Cc2ccccc2)cc1 | 41* | 22 | 30* | 18
COc1ccc(Cn2nc(-c3ccccc3)cc2-c2ccccc2O)cc1 | 12 | 23 | 43* | 21
O=C(O)c1cccc(NC(=O)C2c3ccccc3Oc3ccccc32)c1 | -1 | 0 | -12 | 0
CC(C)OCCCn1c(=O)c2ccccc2n2c(CCC(=O)NCCc3c[nH]c4ccccc34)nnc12 | 37* | 17 | 28 | 18
COc1cccc(C(=O)Nc2ccccc2-c2nc(-c3ccncc3)no2)c1 | 24 | 18 | 39* | 13
O=C1CC(NS(=O)(=O)c2ccc3ccccc3c2)CN1c1cccc(F)c1 (configuration not stated) | 55* | 6 | 23 | 12
CCc1cc(C2CCCN2S(=O)(=O)c2ccc3c(c2)OCCN3C(C)=O)on1 (configuration not stated) | 8 | 8 | -45 | 39*
Cc1ccc(Nc2nc(C(=O)NCc3ccc4c(c3)OCO4)cc3occc23)cc1Cl | 66* | 0 | -133 | -14
SMILES | USP17 block | OTUD3 block | USP30 inh | USP28 block
CC(NCC(=O)Nc1cc(S(=O)(=O)N2CCCCCC2)ccc1Cl)c1ccccc1 (configuration not stated) | 18 | 28 | 43* | 17
Cc1cccc(NC(=O)CC2Nc3ccccc3OC2=O)c1 (configuration not stated) | 41* | -7 | -41 | 4
CC1CCN(c2ccc3nnc(CCC(=O)NCC4CCCO4)n3n2)CC1 (configuration not stated) | -4 | 2 | -6 | -7
CN(C)S(=O)(=O)N1C[C@H]2CC(OCc3ccccc3)C[C@H]2C1 (some centres not stated) | 7 | 8 | 17 | 19
COc1cccc(-n2cnc3cc(C(=O)NCc4ccncc4)ccc3c2=O)c1 | 25 | 15 | 31* | 8
O=c1c2[nH]c3ccc(F)cc3c2ncn1Cc1ccc2c(c1)OCO2 | 17 | 8 | 24 | 12
O=C(NCCc1c[nH]c2ccccc12)c1cc2occc2c(Nc2ccc(F)cc2)n1 | 29 | 4 | 7 | 0
CN1CCCN(C(=O)c2c3c(NCc4ccccc4)ncnc3n3ccccc23)CC1 | -103 | -86 | -411 | -120
COc1ccc(CNC(=O)CN(c2ccccc2)S(=O)(=O)c2ccc(F)cc2)cc1OC | -1 | 0 | -10 | -3
Cc1cccc(CSCCNC(=O)CN2C(=O)c3cccc4cccc2c34)c1 | 41* | -5 | 23 | 4
Cc1ccc(CNc2nc(NCc3ccc(C)cc3)n(S(C)(=O)=O)n2)cc1 | 28 | 9 | 8 | 6
CC(=O)c1ccc2[nH]c(C)c(CN3CCCCC3)c(=O)c2c1 | 3 | -11 | -31 | -13
COC(=O)c1cc2c(ccn2-c2ccc(F)cc2)n1CC(=O)N(Cc1ccc(OC)cc1)c1ccc(F)cc1 | -22 | -10 | -86 | -15
Cn1c(=O)c2c(ncn2CC(=O)NC2CCCc3ccccc32)n(C)c1=O (configuration not stated) | 13 | 7 | 17 | 82*
CC(C)(C)C(=O)N1CCCC(Cc2cnc(-c3cn[nH]c3)cn2)C1 (configuration not stated) | -22 | -6 | -18 | -1
Cn1ncc(-c2nc(-c3ccc(Cl)cc3)cs2)c1NC(=O)NC(=O)c1c(F)cccc1F | 53* | -4 | · | ·
Cc1ccccc1C(=O)Nc1c(-c2cccc(C(F)(F)F)c2)c(=O)c2ccccc2n1C | -11 | -17 | -20 | -24
O=C(Cc1coc2cc3c(cc12)CCC3)NC(Cc1ccccc1)c1nc2ccccc2[nH]1 (configuration not stated) | 47* | -1 | -8 | -11
COc1ccc(S(=O)(=O)N2CCC(Cc3ccccc3)CC2)cc1NC(C)=O | 21 | 10 | 35* | 14
CCC(=O)NCC1CCCN(C(=O)Nc2ccc3c(c2)OCCO3)C1 (configuration not stated) | 0 | 1 | -3 | -4
COc1ccc(-c2nc(C)c(C(=O)NCc3ccc(S(N)(=O)=O)cc3)s2)cc1 | 57* | 8 | 19 | 17
COc1cccc(NC(=O)C2C3C=CC4(O3)C2C(=O)N(CCc2ccccc2Cl)C4C(=O)NC2CCCCC2)c1 (configuration not stated) | 39* | 32* | 39* | -1
CCN1CCc2nc(NC(=O)COc3c(Cl)cccc3Cl)sc2C1 | 37* | 3 | -3 | 12
O=C(/C=C/c1c(F)cccc1Cl)NCc1ccccn1 | -21 | -5 | -64 | -10
COc1ccc(-n2ccc(=O)c(-c3nc(-c4ccccc4F)no3)n2)cc1OC | 0 | 6 | -284 | 63*
COc1cc2c(cc1OC)-c1cc(N3CCC4(CC3)OCCO4)nc(=O)n1CC2 | 7 | 12 | 3 | 7
Cc1c(-c2noc(-c3ccccc3)n2)nnn1Cc1ccccc1 | 24 | 8 | 15 | 10
COc1ccc(-c2nc(CNS(=O)(=O)c3ccc(OC)cc3)cs2)cc1 | 49* | 6 | 0 | 19
O=C(COc1ccccc1)Nc1cnc(-c2ccc(Cl)cc2)nc1 | 31* | -8 | 12 | -3
CC(=O)N1CCCc2cc(S(=O)(=O)NCc3ccc4c(c3)OCO4)ccc21 | 2 | 6 | 24 | 10
